PubChem BioAssay AID1345085 (National Center for Advancing Translational Sciences (NCATS), 2018)
Records with an inconclusive call do not appear. Unmarked numbers belong to inactive results. Calls of active or inactive are those of the source. The call rests on the fitted dose curve; in most records, active means well fitted cell-killing curve with a large enough effect; inconclusive means small, poorly fitted or top-dose-only effect, or effect the other way; inactive means no such curve, though single readings can be large or run the other way.

system: Jar; assay: Confirmatory qHTS for gynecologic anti-cancer compounds from libraries of approved drugs and bioactive compounds; conditions: gynecologic cancer cell panel viability, ATPlite luminescence, 48 h; series mostly up to 57.6 µM; activity change, negative = viability loss: at the top concentration; further: nearly all actives have a fitted effect of over 55% in size
Outline: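 Cells (1,000/well) were plated, left 16 h at 37 C/5% CO2, then given compound at 11 concentrations (1:3) from 57.5 uM to 0.977 nM for 48 h. ATPlite luminescence after 15 min at room temperature gave IC50 values.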
On the % scale 0 is the no-effect control and ±100 the full control effect; potency means the concentration at half of the fitted maximal effect.

Compound | Potency | activity change, negative = viability loss
CC(=O)O[C@H]1C(=O)[C@@]2(C)[C@H]([C@H](OC(=O)c3ccccc3)[C@]3(O)C[C@H](OC(=O)[C@H](O)[C@@H](NC(=O)c4ccccc4)c4ccccc4)C(C)=C1C3(C)C)[C@]1(OC(C)=O)CO[C@@H]1C[C@@H]2O | 0.0366 µM (active) | –
CNC(=O)c1ccccc1Nc1nc(Nc2ccc(N3CCOCC3)cc2OC)ncc1Cl | 19.3 µM (active) | –
CC[C@]1(O)C[C@H]2CN(CCc3c([nH]c4ccccc34)[C@@](C(=O)OC)(c3cc4c(cc3OC)N(C=O)[C@H]3[C@@](O)(C(=O)OC)[C@H](OC(C)=O)[C@]5(CC)C=CCN6CC[C@]43[C@@H]65)C2)C1 | 0.273 µM (active) | –
O=c1cc(CN2CCOCC2)occ1OCCCCCSc1ccnc2cc(C(F)(F)F)ccc12 | 7.69 µM (active) | –
CC(C)Oc1ccc2c(=O)c(-c3ccccc3)coc2c1 | 21.7 µM (active) | –
CNC(=O)c1ccccc1Sc1ccc2c(/C=C/c3ccccn3)n[nH]c2c1 | 19.3 µM (active) | –
CN1CCN(Cc2ccc(NC(=O)Nc3ccc(Oc4cc(NC(=O)C5CC5)ncn4)cc3)cc2C(F)(F)F)CC1 | 19.3 µM (active) | –
CCC(=O)N1CCN(c2ccc(-n3c(=O)ccc4cnc5ccc(-c6cnc7ccccc7c6)cc5c43)cc2C(F)(F)F)CC1 | 1.57 µM (active) | –
Cc1cnc(Nc2ccc(F)cc2Cl)nc1-c1c[nH]c(C(=O)NC(CO)c2cccc(Cl)c2)c1 (stereo unspecified) | – | -14%
CCCC(=O)O[C@]1(C(=O)CCl)[C@@H](C)C[C@H]2[C@@H]3CCC4=CC(=O)C=C[C@]4(C)[C@@]3(F)C(=O)C[C@@]21C | 43.2 µM (active) | –
COc1ccc(-c2ccc3c(N4CCOCC4C)nc(N4CCOCC4C)nc3n2)cc1CO (stereo unspecified) | – | 13.6%
Cc1cc(C(=O)N2CCN(c3cccc(Cl)c3)CC2)n(-c2ccccc2)n1 | 1.72 µM (active) | –
CCC1C(=O)N(C)c2cnc(Nc3ccc(C(=O)NC4CCC(N5CCN(CC6CC6)CC5)CC4)cc3OC)nc2N1C(C)C (stereo unspecified) | 0.0611 µM (active) | –
O=C(c1ccc(/C=C/c2n[nH]c3ccccc23)cc1)N1CCNCC1 | 30.6 µM (active) | –
CCC1C(=O)N(C)c2cnc(Nc3ccc(C(=O)NC4CCN(C)CC4)cc3OC)nc2N1C1CCCC1 (stereo unspecified) | 0.0217 µM (active) | –
CC(Oc1ccc2[nH]nc(/C=C/c3cnn(CCO)c3)c2c1)c1c(Cl)cncc1Cl (stereo unspecified) | – | -2.73%
COc1cc(Nc2c(C#N)cnc3cc(OCCCN4CCN(C)CC4)c(OC)cc23)c(Cl)cc1Cl | 24.3 µM (active) | –
N=C(N)c1ccc(OCCCCCOc2ccc(C(=N)N)cc2)cc1 | 5.44 µM (active) | –
Cc1ccc(C(=O)Nc2ccc(CN3CCN(C)CC3)c(C(F)(F)F)c2)cc1C#Cc1cnc2[nH]ncc2c1 | – | 6.71%
CC(C)(C(=O)NCC(F)(F)C(F)(F)F)C(=O)NC1C(=O)Nc2ccccc2-c2ccccc21 (stereo unspecified) | – | 2.12%
CN[C@@H](C)C(=O)N[C@H]1CN(C(=O)CC(C)C)CC[C@H]2CC[C@@H](C(=O)NC(c3ccccc3)c3ccccc3)N2C1=O | – | 10.5%
Cc1cc(C(C)Nc2ccccc2C(=O)O)c2nc(N3CCOCC3)cc(=O)n2c1 (stereo unspecified) | 0.968 µM (active) | –
CN1C2CCC1CC(OC(=O)[C@H](CO)c1ccccc1)C2 (stereo partly specified) | – | -0.748%
S=c1nc[nH]c2nc[nH]c12 | 13.7 µM (active) | –
NC(=O)c1cnc(-c2ccc(C3(N)CCC3)cc2)c(-c2ccccc2)c1 | 27.3 µM (active) | –
Fc1cc(-c2cccc3ncc(-c4cnn(C5CCNCC5)c4)nc23)cc(F)c1CN1CCOCC1 | 34.3 µM (active) | –
